# Measured values taken from PubChem BioAssay (EPA / NIEHS).
# Records with an inconclusive call do not appear. The source made the active and inactive calls. Rule for the calls, unless noted: active = hit-call score of the fitted dose curve at least 0.9, where 1 is the maximum; inactive = score below 0.9.
# System: not listed separately
# Experiment: CCTE_Shafer_MEA_acute_burst_number: CCTE's Neural Acute Assay for Single-Electrode Bursts, Shafer Lab (AID 2284013)
# How it was run: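 Primary rat cortical neurons on 16-electrode MEA wells, DIV 13 or 15, exposed to compound (0.03-40 uM; ≥3 wells); 40-min recordings at 37 C before and after treatment. Burst count expressed as percent change from baseline, DMSO as negative control.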
Structure (SMILES),outcome,AC50
O=C(O)c1nc(Cl)ccc1Cl,inactive,–
COC(=O)N(OC)c1ccccc1COc1ccn(-c2ccc(Cl)cc2)n1,–,0.0942 µM (active)
Fc1ccc(Oc2ccnc3cc(Cl)cc(Cl)c23)cc1,inactive,–

# System: not listed separately
# Experiment: CCTE_Shafer_MEA_acute_burst_duration_mean: CCTE's Neural Acute Assay for Mean Burst Duration, Shafer Lab (AID 2284014);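 note: hits are decreases in mean burst duration relative to DMSO controls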
# How it was run: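 Mean burst duration was compared between a 40 min baseline and a 40 min recording in the presence of compound (0.03-40 uM, 37 C), giving percent change per well. Cultures were rat cortical neurons at DIV 13 or 15; wells needed ≥10 active electrodes.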
row,Structure (SMILES),outcome
1,O=C(O)c1nc(Cl)ccc1Cl,inactive
2,COC(=O)N(OC)c1ccccc1COc1ccn(-c2ccc(Cl)cc2)n1,inactive
3,Fc1ccc(Oc2ccnc3cc(Cl)cc(Cl)c23)cc1,inactive

# System: not listed separately
# Experiment: CCTE_Shafer_MEA_acute_per_burst_spike_number_mean: CCTE's Neural Acute Assay for Average Number of Spikes Per Burst, Shafer Lab (AID 2284015);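 note: hits are decreases in mean spikes per burst versus baseline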
# How it was run: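 Percent change in mean spikes per single-electrode burst is compared between a 40 min baseline and a 40 min recording with compound (0.03-40 uM). Cultures were rat cortical neurons on MEA plates at DIV 13 or 15, recorded at 37 C, with DMSO as the negative control.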
Structure (SMILES),outcome,AC50
O=C(O)c1nc(Cl)ccc1Cl,inactive,–
COC(=O)N(OC)c1ccccc1COc1ccn(-c2ccc(Cl)cc2)n1,–,2.16 µM (active)
Fc1ccc(Oc2ccnc3cc(Cl)cc(Cl)c23)cc1,inactive,–

# System: not listed separately
# Experiment: CCTE_Shafer_MEA_acute_interburst_interval_mean: CCTE's Neural Acute Assay for Mean Interburst Interval, Shafer Lab (AID 2284016);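 note: percent change of mean interburst interval versus each well's own pre-dose baseline; curves fitted for decrease in interburst interval relative to DMSO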
# How it was run: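 Percent change in mean single-electrode interburst interval was calculated per well from 40 min recordings before and after compound (0.03-40 uM). Recordings were made at 37 C on rat cortical cultures at DIV 13 or 15, with spikes detected at 8x rms threshold.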
row,Structure (SMILES),outcome
1,O=C(O)c1nc(Cl)ccc1Cl,inactive
2,COC(=O)N(OC)c1ccccc1COc1ccn(-c2ccc(Cl)cc2)n1,inactive
3,Fc1ccc(Oc2ccnc3cc(Cl)cc(Cl)c23)cc1,inactive

# System: not listed separately
# Experiment: CCTE_Shafer_MEA_acute_burst_percentage_mean: CCTE's Neural Acute Assay for Percentage of Spikes in a Burst, Shafer Lab (AID 2284017);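 for AC50: curve fitted for loss of signal so potency reflects decreased burst percentage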
# How it was run: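 Well-level mean burst percentage from a 40-min recording after compound (0.03-40 uM) expressed as percent change from a 40-min baseline at 37C. Cultures: primary rat cortical neurons on MEA, dosed on DIV 13 or 15; fitted downward relative to DMSO.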
Structure (SMILES),outcome,AC50
O=C(O)c1nc(Cl)ccc1Cl,inactive,–
COC(=O)N(OC)c1ccccc1COc1ccn(-c2ccc(Cl)cc2)n1,–,0.976 µM (active)
Fc1ccc(Oc2ccnc3cc(Cl)cc(Cl)c23)cc1,inactive,–

# System: not listed separately
# Experiment: CCTE_Shafer_MEA_acute_per_network_burst_spike_number_mean: CCTE's Neural Acute Assay for Average Number of Spikes in a Network Burst, Shafer Lab (AID 2284019)
# How it was run: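 Percent change from baseline in mean spikes per network burst, spikes detected at 8x rms noise. Each compound at 0.03-40 uM in at least three wells of rat cortical cultures, recorded 40 min before and 40 min during exposure.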
row,Structure (SMILES),outcome
1,O=C(O)c1nc(Cl)ccc1Cl,inactive
2,COC(=O)N(OC)c1ccccc1COc1ccn(-c2ccc(Cl)cc2)n1,inactive
3,Fc1ccc(Oc2ccnc3cc(Cl)cc(Cl)c23)cc1,inactive

# System: not listed separately
# Experiment: CCTE_Shafer_MEA_acute_per_network_burst_spike_number_std: CCTE's Neural Acute Assay for Standard Deviation of Number of Spikes in a Network Burst, Shafer Lab (AID 2284020);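 note: fitted for decrease in spike-number SD versus DMSO so actives lower it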
# How it was run: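 Endpoint: percent change from 40 min baseline in standard deviation of spikes per network burst, after 40 min compound exposure (0.03-40 uM, 37 C). Cortical rat neurons on MEA at DIV 13 or 15; spikes detected at 8x rms noise, 300-5000 Hz band-pass.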
row,Structure (SMILES),outcome
1,O=C(O)c1nc(Cl)ccc1Cl,inactive
2,COC(=O)N(OC)c1ccccc1COc1ccn(-c2ccc(Cl)cc2)n1,inactive
3,Fc1ccc(Oc2ccnc3cc(Cl)cc(Cl)c23)cc1,inactive

# System: not listed separately
# Experiment: CCTE_Shafer_MEA_acute_per_network_burst_electrodes_number_mean: CCTE's Neural Acute Assay for Mean Number of Electrodes in a Network Burst, Shafer Lab (AID 2284021);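 note: curves fitted for decreases only so hits reduce electrodes per burst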
# How it was run: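 Rat primary cortical neurons on 16-electrode MEA wells were recorded 40 min at baseline on DIV 13 or 15, then 40 min after compound (0.03-40 uM), at 37 C. Value is percent change per well, fitted in loss direction versus DMSO.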
row,Structure (SMILES),outcome
1,O=C(O)c1nc(Cl)ccc1Cl,inactive
2,COC(=O)N(OC)c1ccccc1COc1ccn(-c2ccc(Cl)cc2)n1,inactive
3,Fc1ccc(Oc2ccnc3cc(Cl)cc(Cl)c23)cc1,inactive

# System: not listed separately
# Experiment: CCTE_Shafer_MEA_acute_network_burst_percentage: CCTE's Neural Acute Assay for Percentage of Network Bursts, Shafer Lab (AID 2284022);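 note: curves fitted for loss so actives lower network burst percentage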
# How it was run: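 Primary rat cortical neurons on 16-electrode MEA wells, treated on DIV 13 or 15 with compound (0.03-40 uM); 40-min baseline and 40-min post-exposure recordings at 37 C. Value is percent change in spikes within network bursts versus baseline, DMSO negative control.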
Structure (SMILES),outcome,AC50
O=C(O)c1nc(Cl)ccc1Cl,inactive,–
COC(=O)N(OC)c1ccccc1COc1ccn(-c2ccc(Cl)cc2)n1,–,0.113 µM (active)
Fc1ccc(Oc2ccnc3cc(Cl)cc(Cl)c23)cc1,inactive,–

# Target: Estrogen receptor (Homo sapiens) (UniProt P03372)
# Experiment: CCTE_Deisenroth_AIME_96WELL_LUC_Active: CCTE's 96-well Estrogen Receptor Transactivation Assay with AIME metabolic competence (ERTA luciferase; metabolism positive), Deisenroth Lab (AID 2284023; active = hit-call score of the fitted dose curve at least 0.9, where 1 is the maximum)
# How it was run: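 Metabolism-positive mode: induced rat hepatic S9 in alginate microspheres conditions test solutions (0.002 - 200 uM, 10 points) for 2 hours. VM7Luc4E2 ER luciferase reporter cells then exposed 24 h; positive-direction fit against 17beta-estradiol, n=4 typical.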
# Estrogen receptor (Homo sapiens), sequence (P03372 whole entry, looked up): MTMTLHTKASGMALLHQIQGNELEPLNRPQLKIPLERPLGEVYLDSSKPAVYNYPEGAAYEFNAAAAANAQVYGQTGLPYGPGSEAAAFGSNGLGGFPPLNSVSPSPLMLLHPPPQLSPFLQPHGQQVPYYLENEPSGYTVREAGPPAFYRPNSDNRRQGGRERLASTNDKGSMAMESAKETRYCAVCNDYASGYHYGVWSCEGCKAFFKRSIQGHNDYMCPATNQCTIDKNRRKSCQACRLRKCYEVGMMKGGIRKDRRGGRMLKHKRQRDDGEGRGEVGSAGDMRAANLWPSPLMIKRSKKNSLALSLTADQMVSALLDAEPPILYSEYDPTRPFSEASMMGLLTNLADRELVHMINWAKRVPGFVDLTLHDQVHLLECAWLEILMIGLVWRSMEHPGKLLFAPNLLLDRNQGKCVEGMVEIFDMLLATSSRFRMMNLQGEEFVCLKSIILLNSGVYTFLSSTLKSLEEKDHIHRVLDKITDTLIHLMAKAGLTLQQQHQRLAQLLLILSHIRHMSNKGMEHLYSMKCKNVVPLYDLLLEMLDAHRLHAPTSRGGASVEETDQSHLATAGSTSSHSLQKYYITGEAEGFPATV
Structure (SMILES),outcome,AC50
CCCCC(CC)COC(=O)c1ccccc1C(=O)OCC(CC)CCCC (configuration not stated),inactive,–
CCCCOC(=O)c1ccccc1C(=O)OCCCC,inactive,–
Oc1ccccc1-c1ccccc1,–,68.8 µM (active)

# System: not listed separately
# Experiment: CCTE_Shafer_MEA_acute_cross_correlation_area: CCTE's Neural Acute Assay for Area of Cross Correlation, Shafer Lab (AID 2284024);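 note: area under pooled inter-electrode spike cross-correlation near zero lag as percent change from own baseline; curves fitted for loss of cross-correlation area so actives lower synchrony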
# How it was run: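 Primary rat cortical neurons on 48-well MEA plates (16 electrodes/well) were recorded 40 min at baseline on DIV 13 or 15, then 40 min with compound (0.03-40 uM) at 37 C; cross-correlation area expressed as percent change from baseline.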
Structure (SMILES),outcome,AC50
O=C(O)c1nc(Cl)ccc1Cl,inactive,–
COC(=O)N(OC)c1ccccc1COc1ccn(-c2ccc(Cl)cc2)n1,–,0.0374 µM (active)
Fc1ccc(Oc2ccnc3cc(Cl)cc(Cl)c23)cc1,inactive,–

# Target: Estrogen receptor (Homo sapiens) (UniProt P03372)
# Experiment: CCTE_Deisenroth_AIME_96WELL_LUC_Inactive: CCTE's 96-well Estrogen Receptor Transactivation Assay without AIME metabolic competence (ERTA luciferase; metabolism negative), Deisenroth Lab (AID 2284025; active = hit-call score of the fitted dose curve at least 0.9, where 1 is the maximum)
# How it was run: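 Metabolism-negative arm: chemicals (0.002–200 uM, 10 points) incubated 2 h with alginate-water microspheres, then medium moved onto VM7Luc4E2 cells for 24 h luciferase read-out. Positive direction vs 17beta-estradiol; n≥4 experiments.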
Structure (SMILES),outcome,AC50
CCCCC(CC)COC(=O)c1ccccc1C(=O)OCC(CC)CCCC (configuration not stated),inactive,–
CCCCOC(=O)c1ccccc1C(=O)OCCCC,–,34.1 µM (active)
Oc1ccccc1-c1ccccc1,–,58.3 µM (active)

# System: not listed separately
# Experiment: CCTE_Shafer_MEA_acute_cross_correlation_HWHM: CCTE's Neural Acute Assay for Cross Correlation at Half Width at Half Maximum, Shafer Lab (AID 2284026);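 note: percent change per well from pre-dose baseline in spike cross-correlogram half width; hits are a decrease in cross-correlogram half width relative to DMSO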;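 for outcome: spontaneous network firing of rat primary cortical neurons on multiwell microelectrode arrays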
# How it was run: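 Primary rat cortical neurons on 16-electrode MEA wells; 40-min baseline on DIV 13 or 15, then 40-min recording with compound (0.03-40 uM) at 37 C. HWHM of spike cross-correlogram expressed as percent change from baseline per well, DMSO reference.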
Structure (SMILES),outcome,AC50
O=C(O)c1nc(Cl)ccc1Cl,inactive,–
COC(=O)N(OC)c1ccccc1COc1ccn(-c2ccc(Cl)cc2)n1,–,1.62 µM (active)
Fc1ccc(Oc2ccnc3cc(Cl)cc(Cl)c23)cc1,inactive,–

# System: not listed separately
# Experiment: CCTE_Shafer_MEA_acute_synchrony_index: CCTE's Neural Acute Assay for Synchrony, Shafer Lab (AID 2284027);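 note: network synchrony index of spontaneous spiking in primary rat cortical neurons on MEAs; fitted for loss of signal so actives lower synchrony relative to DMSO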
# How it was run: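 The synchrony index is taken as percent change per well between a 40 min baseline and a 40 min recording with compound (0.03–40 uM), at 37C. Rat cortical cultures on multiwell MEAs at DIV 13 or 15, spike threshold 8× rms noise.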
Structure (SMILES),outcome,AC50
O=C(O)c1nc(Cl)ccc1Cl,inactive,–
COC(=O)N(OC)c1ccccc1COc1ccn(-c2ccc(Cl)cc2)n1,–,1.73 µM (active)
Fc1ccc(Oc2ccnc3cc(Cl)cc(Cl)c23)cc1,inactive,–
